Results as given in PubChem BioAssay.
Calls of active or inactive are those of the source.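 The calls were made as follows, unless noted: active = NADPH fluorescence slope more negative than the mean of all samples by about 3 SD, 99.7% confidence; inactive = the rest.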

Tests used:
[1] = inhibitors of TNFa-induced NFkB p65 translocation, primary screen, imaging, HUVEC, MLSMR starter and 10KST1 sets (AID 438;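 active = inhibition above 20% together with a positive visual image hit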;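 also: compound added about 3h40 before a 20 min TNFalpha stimulation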;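 as to inhibition: signal is the nuclear over cytoplasmic p65 intensity ratio per well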); conditions: HUVEC TNFa-induced p65 nuclear translocation; cell count: measured here: nuclei count (cytotoxicity indicator), at 2.08 µM; inhibition: at 2 µM, stronger effect = higher value, 0% TNFa-plus-vehicle, 100% no-TNFa wells
[2] = inhibitors of mutant huntingtin aggregation, primary screen, imaging, exon1htt(103Q)mCFP cells, high-content imaging (AID 483;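 active = visual image review flags a hit and inhibition of aggregation exceeds 20%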;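 also: compound exposure lasted 3 days before fixation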;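 as to nuclei count: percent of the per-plate median nuclei count of sample wells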); conditions: exon1htt(103Q)mCFP cell line, aggregate imaging, at 2 µM; inhibition of aggregation: stronger effect = higher value; nuclei count: measured here: cell count, toxicity
[3] = inhibitors of E-selectin induction by TNFa, primary screen, imaging, HUVEC, immunofluorescence, MLSMR starter and 10KST1 sets (AID 487;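 active = visually confirmed hit in the image check and inhibition above 20%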;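 as to inhibition: signal is fraction of cell area covered by stained E-selectin grains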;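 as to nuclei count: 100% = median nuclei count of all wells on the same plate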); conditions: HUVEC TNFalpha-induced E-selectin immunofluorescence imaging, at 2 µM; inhibition: stronger effect = higher value; nuclei count: measured here: cell number, toxicity
[4] = target: Voltage-gated potassium channel subunit beta-2 (Rattus norvegicus) (UniProt P62483); assay: KvBeta enzyme negative modulators, primary screen, biochemical, NADPH fluorescence (AID 622;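 active = fluorescence slope higher than the sample average by over 3 SD, cut at about -0.22 in these data, passing the limit was not always enough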;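 also: slope of raw intensity against log time taken from 70 to 1610 s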); conditions: recombinant KvBeta, 4-cyanobenzaldehyde reduction, at 10 µM, stronger effect = higher value
Chain of Voltage-gated potassium channel subunit beta-2 (Rattus norvegicus) (P62483 whole entry, looked up): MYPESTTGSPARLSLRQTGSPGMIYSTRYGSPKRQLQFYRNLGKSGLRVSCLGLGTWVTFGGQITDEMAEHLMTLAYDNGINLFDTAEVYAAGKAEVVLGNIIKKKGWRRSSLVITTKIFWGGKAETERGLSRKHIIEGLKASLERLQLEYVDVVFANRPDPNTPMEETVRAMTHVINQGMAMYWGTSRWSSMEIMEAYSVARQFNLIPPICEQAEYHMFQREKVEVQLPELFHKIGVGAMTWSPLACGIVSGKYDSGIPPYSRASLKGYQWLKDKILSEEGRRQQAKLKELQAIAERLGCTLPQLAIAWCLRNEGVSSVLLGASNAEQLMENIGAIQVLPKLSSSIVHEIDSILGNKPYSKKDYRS

[5] = target: Voltage-gated potassium channel subunit beta-2 (Rattus norvegicus) (UniProt P62483); assay: KvBeta positive modulators, primary screen, biochemical, NADPH fluorescence (AID 623); conditions: Recombinant KvBeta, NADPH fluorescence decrease slope, 10 min; at 10 µM; stronger effect = lower value;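 also: fluorescence intensity change per second fitted from 20 to 320 s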
[6] = target: Alpha-2C adrenergic receptor (Homo sapiens) (UniProt P18825); assay: modulators of alpha2C/GIRK thallium flux, primary screen, cell-based, HEK293 alpha2C/GIRK1/2 (AID 624;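 active = fluorescence slope after compound addition differing from the mean of all screened samples at 99.7% confidence, in either direction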;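 also: slope of fluorescence ratio to pre-addition baseline per second over 15 to 24 s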); conditions: thallium flux BTC fluorescence, at 10 µM, actives lie on both sides
Chain of Alpha-2C adrenergic receptor (Homo sapiens) (P18825 whole entry, looked up): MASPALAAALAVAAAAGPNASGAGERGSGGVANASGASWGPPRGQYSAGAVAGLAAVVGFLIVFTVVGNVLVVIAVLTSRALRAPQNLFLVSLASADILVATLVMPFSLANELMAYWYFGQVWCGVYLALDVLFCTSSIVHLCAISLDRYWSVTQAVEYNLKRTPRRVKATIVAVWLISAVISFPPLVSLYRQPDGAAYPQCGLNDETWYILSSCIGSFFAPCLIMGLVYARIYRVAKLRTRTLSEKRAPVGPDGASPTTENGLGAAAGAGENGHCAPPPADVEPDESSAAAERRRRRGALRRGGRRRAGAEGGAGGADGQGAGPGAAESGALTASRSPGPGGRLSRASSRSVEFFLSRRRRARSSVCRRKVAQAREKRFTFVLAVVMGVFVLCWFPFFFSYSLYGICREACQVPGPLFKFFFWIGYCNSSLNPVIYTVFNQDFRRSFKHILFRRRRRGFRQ

[7] = inhibitors of Sendai virus-induced IRF3 signaling, primary screen, TLR/RLR signaling modifier project, cell-based, Sendai virus stimulus, luciferase, 10K MLSCN set (AID 602276;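 active = inhibition at or above 50% at 10 µM; inactive = inhibition below 50%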;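 also: firefly luciferase from ISG56 promoter only with Renilla not read in this screen; 0% = Sendai virus plus DMSO and 100% = medium plus DMSO without virus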); conditions: HEK293 RL24 IRF3 luciferase reporter, at 10 µM, stronger effect = higher value
[8] = inhibitors of poly I:C-induced TLR3 signaling, primary screen, cell-based, poly I:C stimulus, luciferase, 10K MLSCN set (AID 602277;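 active = inhibition of the reporter signal at or above 50%; inactive = inhibition below 50%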); conditions: HEK293-TLR3 RL24 IRF3 luciferase reporter, at 10 µM, stronger effect = higher value

| SMILES | cell count [1] | inhibition [1] | inhibition of aggregation [2] | nuclei count [2] [%] | inhibition [3] | nuclei count [3] [%] | fluorescence slope [4] | NADPH fluorescence slope [5] | slope [6] | inhibition [7] | inhibition [8] |
| --- | --- | --- | --- | --- | --- | --- | --- | --- | --- | --- | --- |
| CCCCCC1CC(CC(C)C(=O)Nc2nncs2)C(=O)O1 (centres undefined) | 629 | -7.3% (inactive) | -20.6% (inactive) | 112 | -68% (inactive) | 85.5 | -0.369 (inactive) | 2.3e-05 (inactive) | 0.00624 (inactive) | 11.3% (inactive) | 20.7% (inactive) |
| CCCCCc1c(C)nc(SCC(=O)O)[nH]c1=O | 611 | -5.4% (inactive) | 12.9% (inactive) | 97.3 | -31.8% (inactive) | 106 | -0.539 (inactive) | 3.4e-05 (inactive) | 0.00694 (inactive) | -8.6% (inactive) | -1.36% (inactive) |
| COC(=O)c1cccc(NC(=O)Cc2coc3cc(OC)ccc23)c1 | 402 | 11.4% (inactive) | 5.4% (inactive) | 75.4 | -64.1% (inactive) | 120 | -0.595 (inactive) | -6.1e-06 (inactive) | 0.0055 (inactive) | 4.7% (inactive) | -15.2% (inactive) |
| CCOC(=O)N1CCC(N(CCCOC)C(=O)Nc2ccc(CC)cc2)CC1 | 574 | 2.2% (inactive) | -21.3% (inactive) | 106 | 12.1% (inactive) | 93.2 | -0.531 (inactive) | -2.6e-05 (inactive) | 0.00487 (inactive) | 4.87% (inactive) | 9.22% (inactive) |
| CC1CCN(c2c(NCc3ccc(C(=O)N4c5ccccc5CC4C)cc3)c(=O)c2=O)CC1 (centres undefined) | 726 | -5.7% (inactive) | 31.5% (inactive) | 104 | -38.2% (inactive) | 105 | -0.572 (inactive) | -3.6e-05 (inactive) | 0.00643 (inactive) | 21.8% (inactive) | 45.8% (inactive) |
| Cc1ccc(CCNC(=O)C2CCCN(S(=O)(=O)c3cnc[nH]3)C2)cc1 (centres undefined) | 603 | -0.2% (inactive) | -6.4% (inactive) | 99.1 | -89.2% (inactive) | 135 | -0.577 (inactive) | -1.4e-06 (inactive) | 0.00614 (inactive) | 1.87% (inactive) | 18% (inactive) |
| CCC(C)(C)n1nnnc1C(c1ccc(OC)c(OC)c1)N1CCN(c2ccc(F)cc2)CC1 (centres undefined) | 406 | 4% (inactive) | -1% (inactive) | 96.8 | 10.4% (inactive) | 106 | -0.442 (inactive) | -2.6e-05 (inactive) | 0.00413 (inactive) | 14% (inactive) | 43.5% (inactive) |
| CN(c1ccccc1)S(=O)(=O)c1ccc(C(=O)OCC(=O)NCc2ccco2)cc1 | 608 | 11.6% (inactive) | 14.7% (inactive) | 112 | -37.2% (inactive) | 99.7 | -0.588 (inactive) | 2e-05 (inactive) | 0.00551 (inactive) | -14.7% (inactive) | 0.385% (inactive) |
| COc1cc(OC)cc(OCC(O)Cn2cnc(-c3ccccc3)c2)c1 (centres undefined) | 586 | 6% (inactive) | -5.4% (inactive) | 92.1 | 11.1% (inactive) | 94.7 | -0.469 (inactive) | -4e-05 (inactive) | 0.00517 (inactive) | 17.6% (inactive) | 31.3% (inactive) |
